Screening data from PubChem.
PLK1 PBD inh: blocks phosphopeptide binding to human PLK1 polo-box domain; Plk1 PBD binding of FITC phosphopeptide, fluorescence polarization; AID 720504; Potency, µM, inactives show max response, negative = inhibition, most hits filed as inhibitors; P53350; actives 2.8% (n = 360,000); also: potency is read from the fitted curve at half-maximal effect; series mostly up to about 57 µM; % is scaled to controls: 0 for no effect and ±100 for the full control effect; nearly all actives have a fitted effect of over 65% in size
JMJD2A Tudor: blocks the human JMJD2A Tudor domain; AlphaScreen JMJD2A-Tudor / H3K4me3 peptide binding; Potency, µM (doses to about 114 µM), inactives show top-dose activity change, negative = inhibition, usual class: inhibitors; actives 4.4% (n = 390,000); AID 504339; also: potency is read from the fitted curve at half-maximal effect; % is scaled to controls: 0 for no effect and ±100 for the full control effect; nearly all actives have a fitted effect of over 50% in size
G9a inh: G9a (human) methyltransferase inhibition | Q96KQ7 | G9a H3K9 monomethylation, AlphaScreen, 2 h | Potency, µM (titrated, usually from 102 µM), inactives show top-dose activity, negative = inhibition, usual class: inhibitors | actives 8.8% (n = 350,000) | AID 504332; also: potency is read from the fitted curve at half-maximal effect; % is scaled to controls: 0 for no effect and ±100 for the full control effect; nearly all actives have a fitted effect of over 75% in size
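Quantitative HTS format: methyltransferase activity on a biotin-tagged H3K9 peptide is measured by AlphaScreen, using a rabbit anti-monomethyl-H3K9 antibody with streptavidin donor and anti-IgG acceptor beads. Final levels are 20 nM enzyme, 500 nM peptide, 20 uM SAM; 2 h RT.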
PI5P4Ka inh: blocks human PI5P4K alpha kinase activity; P48426; PI5P4Kalpha enzyme, ADP-Glo luminescence, 60 min; stronger effect = lower value; max response, %; actives 1.2% (n = 330,000); AID 652105; active = max response of -50% or lower; inconclusive = between -30% and -50%; inactive = -30% or higher; also: value at the top dose of about 77 µM; % is scaled to controls: 0 for no effect and ±100 for the full control effect
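ADP-Glo luminescence end-point read after a 60 min room-temperature kinase reaction of PI5P4Kalpha plus substrate, initiated with ATP at 5 microM final. Buffer: 0.038 M HEPES pH 7.4, EGTA, 0.1% CHAPS, 5% DMSO.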
HP1b binding inh: inhibitors of HP1-beta chromodomain binding to methylated histone tails. AlphaScreen HP1-beta / biotin-H3K9me3 peptide binding. Potency, µM (highest dose often 114 µM), without a hit: at the top dose activity change, negative = inhibition, actives largely listed as inhibitors. actives 0.56% (n = 390,000). AID 540317; also: potency is read from the fitted curve at half-maximal effect; nearly all actives have a fitted effect of over 70% in size
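AlphaScreen: HP1-beta (50 nM) preformed 30 min with biotin-H3(1-18)K9me3 peptide (50 nM) in PBS pH 7.4, 0.01% Tween-20. Compound added for 30 min at RT, then streptavidin donor/nickel chelate acceptor beads (10 ug/mL) for 30 min.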
BAZ2B block: BAZ2B (human) inhibition; Q9UIF8; AlphaScreen BAZ2B-H3K14Ac peptide displacement; Potency, µM (highest dose often 114 µM), without a hit: at the top dose activity change, negative = inhibition, most hits filed as inhibitors; actives 4.4% (n = 360,000); also: potency is read from the fitted curve at half-maximal effect; % is scaled to controls: 0 for no effect and ±100 for the full control effect; nearly all actives have a fitted effect of over 60% in size
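Complex of BAZ2B and biotin-H3K14Ac (50 nM apiece) forms over 30 min at RT, then faces library compounds up to 110 uM for another 30 min; AlphaScreen beads added, 20 min dark incubation, luminescence read.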
The depositor's hits bear a star; ? = inconclusive; nt = no result shown; [ ] = remark or other dose. A selection: hits, their analogues and other compounds. The true share with any hit is near 12%. Unless noted, calls follow the shape of the dose curve; as a rule, active = well fitted curve in the direction sought with a large enough effect; inconclusive = small, poorly fitted or top-dose-only effect, or another doubt; inactive = no such curve, though single readings can be large; an effect the other way counts as inactive or inconclusive.

SMILES	PLK1 PBD inh	JMJD2A Tudor	G9a inh	PI5P4Ka inh	HP1b binding inh	BAZ2B block
CC(C)C(=O)Nc1cccc(NC(=S)NC(=O)c2ccc3c(c2)OCO3)c1	-3.1%	22.4µM*	65.0%	-5.5	10.8%	-14.6%
CC1CCN(C(=O)COC(=O)CCC(=O)c2ccc(Cl)cc2)CC1	3.7%	-13.0%	nt	1.2	6.5%	nt
O=C(OCCCCN1C(=O)c2ccccc2C1=O)c1n[nH]c2ccccc12	-5.4%	?	50.1µM*	-0.7	7.8%	3.7%
COC(=O)CC1(C(=O)OC)Nc2cc(Cl)c(Cl)cc2S(=O)(=O)N1O (stereo not drawn)	9.47µM*	nt	nt	-2.8	nt	nt
CC(C)(C)C(=O)Nc1cccc(C(=O)c2cccc(NC(=O)C(C)(C)C)c2)c1	23.8µM*	?	1.6%	-0.9	-6.2%	-6.0%
CC(C)c1ccc(CN(C(=O)c2ccco2)C2CCS(=O)(=O)C2)cc1 (stereo not drawn)	-10.7%	-20.4%	-3.9%	8.3	11.0%	-2.2%
Cc1cccnc1NC(=O)c1ccc(Br)o1	-1.2%	-8.6%	-5.1%	2.8	28.0%	11.8%
CCC(C(=O)Nc1nc(C)cs1)c1ccccc1 (stereo not drawn)	26.7µM*	50.1µM*	10.7%[59 µM]	-16.4	-14.9%	1.9%
CCN(CC)c1ncnc2c1ncn2[C@H]1CN(Cc2cc(OC)c(OC)c(OC)c2)C[C@@H](CO)O1	-2.1%	nt	nt	-0.9	nt	nt
CCN(CC)CCNC(=O)c1ccc(-c2nc(CS(=O)(=O)c3ccc(C)cc3)c(C)o2)cc1	nt	-13.4%	?	nt	4.4%	-19.4%
CCOc1ccccc1OCC(=O)NCc1ccco1	-21.5%	?	?	nt	14.0%	?
CC(=O)Nc1cc(NC(C)=O)cc(C(=O)OCC(=O)c2ccc3c(c2)OCO3)c1	-3.6%	-24.8%	10µM*	-4.0	21.8%	-26.6%
CCN(CCNC(=O)CN1CCN(Cc2ccc(Cl)cc2)C1=O)c1ccccc1	0.9%	-25.1%	11.2µM*	0.3	-12.4%	?
Cc1cccc(NC(=O)CN2C(=O)N/C(=C/c3ccc(-c4cccc(C(=O)O)c4C)o3)C2=O)c1	-21.8%	-1.4%	?	-22.5	34.2%	?
COc1ccc(S(=O)(=O)n2nc(-c3ccco3)nc2NCc2ccc(C(C)C)cc2)cc1	nt	-12.9%	-18.0%[59 µM]	nt	49.8%	-34.0%
O=C(N/N=C/c1cccs1)c1ccccn1	-2.6%	-14.1%	6.31µM*	nt	16.1%	?
COc1ccccc1/C=C1\SC(=S)N(Nc2nc(C)cc(C)n2)C1=O	-8.7%	-26.5%	?	nt	27.4%	1.7%
O=c1c2ccccc2nc(SCc2cn3ccsc3n2)n1-c1ccccc1	-1.4%	?	10µM*	-10.4	2.5%	?
COc1ccc(C(=O)CC2(O)C(=O)N(CCc3ccccc3)c3ccc(Br)cc32)cc1OC (stereo not drawn)	nt	-32.5%	?	nt	6.2%	-18.9%
c1coc(CNc2nc(-c3cccs3)nc3ccccc23)c1	nt	-29.9%	nt	nt	nt	nt
CC1(C)CC(NC(=O)c2ccc(F)cc2)CC(C)(C)N1	-11.4%	nt	nt	2.1	nt	nt
COC(=O)c1ccc2c(=O)[nH]c(CN3c4ccccc4CC3C)nc2c1 (stereo not drawn)	-13.7%	-30.0%	11.2µM*	?	8.0%	-28.9%
COc1ccc(C(=S)N(C)C)cc1OC	18.9µM*	-14.3%	?	-12.1	?	-16.1%
CSc1ncccc1C(=O)NCC(=O)Nc1ccc(F)c(F)c1	-0.7%	-11.0%	3.16µM*	-4.4	29.4%	0.2%
CN(C)c1ccc(NC(=O)CN2CCC(N3CCCCC3)CC2)cc1	-7.6%	?	2.24µM*	-0.7	?	44.7µM*
SMILES	PLK1 PBD inh	JMJD2A Tudor	G9a inh	PI5P4Ka inh	HP1b binding inh	BAZ2B block
CCOc1ccccc1OCCOCCN1CC(C)OC(C)C1 (stereo not drawn)	-20.7%	?	15.8µM*	-13.9	-20.6%	?
CCOc1ccccc1C(c1c(O)nc(SC)[nH]c1=O)c1c(O)nc(SC)[nH]c1=O	-24.9%	-0.7%	nt	?	50.6%	nt
Cc1ccc(NC(=O)CSCC(=O)N(C)CC(=O)Nc2cccc(F)c2)cc1	-2.4%	-6.2%	44.7µM*	-1.6	20.0%	1.7%
NS(=O)(=O)c1ccc(NC(=S)NCc2ccc3c(c2)OCO3)cc1	21.2µM*	-12.4%	nt	2.1	2.6%	?
O=S(=O)(Nc1ccc(N2CCOCC2)cc1)c1ccc2ccccc2c1	-6.5%	?	39.8µM*	3.7	-22.5%	?
CCOc1ccc(OCCCC(=O)N(C)CC(=O)Nc2ccc(N3CCOCC3)cc2)cc1	-1.6%	-18.5%	35.5µM*	1.1	-9.0%	-4.7%
Cc1nc2ccc(S(=O)(=O)NCC(=O)Nc3ccc(F)cc3F)cc2s1	nt	1.3%	15.2%[59 µM]	nt	56.4%	18.5%
Cc1ccc(NC(CC(=O)c2ccccc2)C(=O)O)cc1Cl (stereo not drawn)	23.8µM*	-22.1%[11.4 µM]	nt	-6.6	13.7%	-8.0%
O=C(O)c1ccc(Cl)c(S(=O)(=O)Nc2ccccc2Cc2ccccc2)c1	-1.9%	-11.4%	79.4µM*	-2.5	15.3%	1.9%
COc1cc(NC(=O)C2CC2)c(C(=O)O)cc1OC	-15.7%	-16.7%	50.1µM*	9.9	40.5%	11.4%
O=C(NCCc1ccccc1)C1CCN(Cc2cc3ccccc3n2Cc2ccccc2)CC1	nt	-24.0%	4.9%[59 µM]	nt	3.1%	-18.8%
O=C(Nc1ccc(Cl)cc1)[C@@H]1[C@@H]2C(=O)N(c3ccc4ccccc4c3)C(=O)[C@@H]2[C@H]2C=CC=NN21	-10.1%	63.1µM*	3.16µM*	nt	-3.5%	?
O=C(CN1CCCC1)OCCCC1CCCCC1	-6.3%	-16.9%	56.2µM*	1.3	-14.5%	-19.6%
COc1ccc(C=O)cc1Cn1ccnc1	-2.3%	-15.0%	-6.3%	-4.3	19.0%	-9.2%
Cc1ccccc1NC(=O)CN1CCCC1	-3.8%	nt	nt	-12.5	nt	nt
O=C1CC(c2ccc(O)c(O)c2)Oc2cc(O)cc(O)c21 (stereo not drawn)	2.1%	79.4µM*	-43.7%[2.33 µM]	-26.7	-3.6%	-10.8%
C#CCNC(=O)C[C@@H]1C[C@@]2(C(=O)OCC)CCCC=C2N(Cc2ccc(Cl)cc2Cl)C1=O	-7.5%	nt	nt	16.3	nt	nt
CN1N=C(C(=O)N2CCc3c([nH]c4ccccc34)C2c2ccccc2Cl)CCC1=O (stereo not drawn)	26.7µM*	31.6µM*	?	-18.9	-22.6%	-14.8%
CCCc1c(C(=O)N/N=C/c2ccccc2C(F)(F)F)nnn1-c1nonc1N	-2.2%	0.0%	23.7%	-1.3	43.1%	-7.9%
O=C(CSc1nnc(Cn2c(=O)sc3ccccc32)n1-c1ccccc1)Nc1nccs1	-17.6%	-16.2%	35.5µM*	-2.3	50.3%	-8.6%
COc1ccc(CCNC(=O)COC(=O)CSc2ccc(C(N)=O)cc2[N+](=O)[O-])cc1OC	?	-17.9%	nt	-11.9	58.5%	nt
CC(=O)c1sc2nc(CSc3nncn3C)[nH]c(=O)c2c1C	-16.4%	-9.6%	-49.9%	-22.5	0.3%	-31.1%
